In the supplement of paper PMC10849652:
The full data set covers some 7,900 targets. This sample favours those with a hit. About 0.6% of all pairs of compound and target were hits.

Legend:
Experiment in all cases: log2 fold change, soluble protein after heating vs DMSO (PISA); higher = thermal stabilisation; K562 cells, 10 uM, 30 min; active = over 0.2 and 3.5 SD of the protein, either way, in both replicates (recomputed)
[1] = compound: CC[C@@H]1C(=O)N(C)c2cnc(Nc3ccc(C(=O)NC4CCN(C)CC4)cc3OC)nc2N1C1CCCC1
In short: (§1)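 K562 cells at 2×10^6 cells/mL were given 10 μM compound for 30 min. Aliquots then went through 3 min of heating across 48°C-58°C, were pooled, and were extracted in PBS with 0.5% NP-40 at 4°C, and the supernatant after 21,000xg for 90 min was quantified by TMTpro 16plex LC-MS/MS with channel sums equalised. Thermal stability relative to control samples, from duplicates, is given as log2 fold change.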

volasertib = compound: CC[C@@H]1C(=O)N(C)c2cnc(Nc3ccc(C(=O)N[C@H]4CC[C@H](N5CCN(CC6CC6)CC5)CC4)cc3OC)nc2N1C(C)C [volasertib]
In short: as §1

[2] = compound: CC[C@H](C)N1C=C(C2=C(C=C(C=C21)C3=CN=C(C=C3)N4CCNCC4)C(=O)NCC5=C(C=C(NC5=O)C)C)C
In short: as §1

[3] = compound: CCn1c(C(=O)N(C2CC2)C2CC2)cc2c3c(ncn3C)c(Nc3cc(C)n(C)n3)nc21
In short: as §1

[4] = compound: CCn1cc(-c2ccnc3[nH]c(-c4cccc(CN(C)C)c4)cc23)c(-c2ccc(NC(=O)N(C)C)cc2)n1
In short: as §1

[5] = compound: CN(C)CC(=O)Nc1ccc2[nH]c(=O)c3ccccc3c2c1
In short: as §1

rosiglitazone = compound: CN(CCOC1=CC=C(C=C1)C[C@H]2C(=O)NC(=O)S2)C3=CC=CC=N3 (racemic) [rosiglitazone]
In short: as §1

[6] = compound: CN1CCC(CNc2ccc3ncc(-c4cccc(OC(F)(F)F)c4)n3n2)CC1
In short: as §1

alvocidib = compound: CN1CC[C@H](c2c(O)cc(O)c3c(=O)cc(-c4ccccc4Cl)oc23)[C@H](O)C1 [alvocidib]
In short: as §1

Tubastatin A = compound: CN1CCc2c(c3ccccc3n2Cc2ccc(C(=O)NO)cc2)C1 [Tubastatin A]
In short: as §1

[7] = compound: CNC(=O)C1=CC=CC=C1NC2=NC(=NC=C2Cl)NC3=C(C=C(C=C3)N4CCOCC4)OC
In short: as §1

defactinib = compound: CNC(=O)c1ccc(Nc2ncc(C(F)(F)F)c(NCc3nccnc3N(C)S(C)(=O)=O)n2)cc1 [defactinib]
In short: as §1

rucaparib = compound: CNCc1ccc(-c2[nH]c3cc(F)cc4c3c2CCNC4=O)cc1 [rucaparib]
In short: as §1

encorafenib = compound: COC(=O)N[C@@H](C)CNc1nccc(-c2cn(C(C)C)nc2-c2cc(Cl)cc(NS(C)(=O)=O)c2F)n1 [encorafenib]
In short: as §1

[8] = compound: COC(=O)[C@H](CCSC)NC(=O)C1=C(C=C(C=C1)NC[C@H](CS)N)C2=CC=CC=C2
In short: as §1

[9] = compound: CN1C2=C(C3=C1C(=O)N(N=C3)CC4=CC(=CC=C4)N)SC(=C2)S(=O)C
In short: as §1

saracatinib = compound: CN1CCN(CCOc2cc(OC3CCOCC3)c3c(Nc4c(Cl)ccc5c4OCO5)ncnc3c2)CC1 [saracatinib]
In short: as §1

sotrastaurin = compound: CN1CCN(c2nc(C3=C(c4c[nH]c5ccccc45)C(=O)NC3=O)c3ccccc3n2)CC1 [sotrastaurin]
In short: as §1

[10] = compound: CNc1nc(-c2ccc3c(N)n[nH]c3c2)cc(N2C[C@@H](C(=O)NC3CCCCC3)CC[C@H]2C)n1
In short: as §1

epoxomicin = compound: CC[C@H](C)[C@@H](C(=O)N[C@@H]([C@@H](C)O)C(=O)N[C@@H](CC(C)C)C(=O)[C@]1(CO1)C)NC(=O)[C@H]([C@@H](C)CC)N(C)C(=O)C [epoxomicin]
In short: as §1

Measured: log2 fold change

ATXN3 isoform 1 (UniProt P54252)
Chain of UniProt P54252 (P54252 whole entry, looked up): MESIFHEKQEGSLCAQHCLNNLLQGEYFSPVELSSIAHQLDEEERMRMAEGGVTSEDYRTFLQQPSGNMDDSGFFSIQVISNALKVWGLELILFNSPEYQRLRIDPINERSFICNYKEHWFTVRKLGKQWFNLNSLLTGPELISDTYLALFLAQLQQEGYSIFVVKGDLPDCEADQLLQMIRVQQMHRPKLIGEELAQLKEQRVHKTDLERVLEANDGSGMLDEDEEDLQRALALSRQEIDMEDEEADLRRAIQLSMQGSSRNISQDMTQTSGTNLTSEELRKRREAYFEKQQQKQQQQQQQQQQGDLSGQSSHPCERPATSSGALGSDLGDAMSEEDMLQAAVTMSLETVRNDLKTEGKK
inactive: [1] -0.371 | [2] 0.099 | [3] 0.011 | [4] -0.016 | [5] -0.083 | rosiglitazone -0.039 | [6] -0.015 | alvocidib -0.109 | Tubastatin A 0.138 | [7] -0.03 | defactinib -0.119 | rucaparib -0.015 | encorafenib 0.085 | [8] 0.018
active: volasertib -0.401

ARHGAP4 isoform 2 (UniProt P98171)
Chain of UniProt P98171 (P98171 whole entry, looked up): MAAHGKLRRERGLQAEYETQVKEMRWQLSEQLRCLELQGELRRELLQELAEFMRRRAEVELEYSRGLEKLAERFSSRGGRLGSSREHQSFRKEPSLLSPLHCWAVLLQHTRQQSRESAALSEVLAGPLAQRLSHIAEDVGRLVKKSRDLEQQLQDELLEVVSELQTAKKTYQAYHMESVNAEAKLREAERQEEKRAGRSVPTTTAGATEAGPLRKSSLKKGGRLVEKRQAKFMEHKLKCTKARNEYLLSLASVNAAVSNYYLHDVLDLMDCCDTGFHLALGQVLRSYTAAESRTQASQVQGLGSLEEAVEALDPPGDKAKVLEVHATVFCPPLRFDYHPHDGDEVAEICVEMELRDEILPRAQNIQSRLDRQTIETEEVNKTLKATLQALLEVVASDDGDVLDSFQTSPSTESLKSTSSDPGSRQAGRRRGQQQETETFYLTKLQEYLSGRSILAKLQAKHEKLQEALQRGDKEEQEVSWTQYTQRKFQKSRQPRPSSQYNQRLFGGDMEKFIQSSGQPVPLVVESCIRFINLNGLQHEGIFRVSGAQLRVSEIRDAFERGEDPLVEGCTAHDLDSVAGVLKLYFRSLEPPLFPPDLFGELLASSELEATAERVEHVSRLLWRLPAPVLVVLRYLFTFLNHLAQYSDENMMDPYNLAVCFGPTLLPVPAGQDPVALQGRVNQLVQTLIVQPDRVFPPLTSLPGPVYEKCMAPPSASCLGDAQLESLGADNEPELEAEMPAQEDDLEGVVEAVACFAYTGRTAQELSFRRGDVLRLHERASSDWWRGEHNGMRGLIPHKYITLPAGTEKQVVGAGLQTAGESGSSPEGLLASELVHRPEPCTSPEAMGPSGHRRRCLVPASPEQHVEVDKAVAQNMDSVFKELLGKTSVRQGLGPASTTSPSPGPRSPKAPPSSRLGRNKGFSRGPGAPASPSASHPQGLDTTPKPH
active: [9] 0.757
inactive: [1] -0.044 | volasertib -0.112 | [2] 0.048 | [3] -0.048 | [5] 0.036 | rosiglitazone 0.293 | saracatinib -0.094 | sotrastaurin 0.115 | alvocidib 0.089 | Tubastatin A -0.172 | [7] -0.096 | defactinib 0.22 | rucaparib -0.062 | [10] -0.139 | encorafenib 0.047 | [8] 0.097

ABCA3 (UniProt Q99758)
inactive: [1] -0.155 | volasertib -0.093 | epoxomicin 0 | [3] -0.035 | [4] 0.168 | [5] 0.108 | rosiglitazone -0.172 | [9] -0.013 | [6] -0.263 | saracatinib 0.009 | sotrastaurin 0.121 | alvocidib 0.047 | Tubastatin A -0.05 | [7] 0.065 | defactinib 0.108 | rucaparib 0.11 | [10] 0.011 | encorafenib 0.192 | [8] -0.039

BTBD6 (UniProt Q96KE9)
Chain of UniProt Q96KE9 (Q96KE9 whole entry, looked up): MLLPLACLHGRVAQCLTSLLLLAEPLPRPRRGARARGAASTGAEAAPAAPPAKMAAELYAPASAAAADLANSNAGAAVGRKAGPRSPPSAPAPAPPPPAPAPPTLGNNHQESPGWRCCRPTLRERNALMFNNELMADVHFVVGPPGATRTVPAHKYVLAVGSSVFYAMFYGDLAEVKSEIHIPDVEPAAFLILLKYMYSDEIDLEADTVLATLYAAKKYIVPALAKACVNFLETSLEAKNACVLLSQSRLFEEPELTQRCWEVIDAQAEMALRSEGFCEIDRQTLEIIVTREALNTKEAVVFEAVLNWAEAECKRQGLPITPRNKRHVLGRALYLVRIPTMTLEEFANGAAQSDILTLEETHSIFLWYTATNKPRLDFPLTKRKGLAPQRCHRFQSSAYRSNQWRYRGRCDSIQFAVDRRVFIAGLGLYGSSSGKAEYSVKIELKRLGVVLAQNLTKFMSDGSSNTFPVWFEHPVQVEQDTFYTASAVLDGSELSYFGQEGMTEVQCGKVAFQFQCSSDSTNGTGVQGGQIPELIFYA
inactive: [1] 0.017 | volasertib 0.001 | [2] -0.033 | epoxomicin -0.059 | [3] -0.163 | [4] -0.356 | [5] 0.066 | rosiglitazone 0 | [9] -0.112 | [6] -0.021 | saracatinib -0.031 | sotrastaurin 0.021 | alvocidib -0.143 | Tubastatin A 0.211 | [7] -0.141 | defactinib -0.131 | rucaparib 0.327 | [10] 0.082 | encorafenib -0.101 | [8] -0.009

APPL1 (UniProt Q9UKG1)
Chain of UniProt Q9UKG1 (Q9UKG1 whole entry, looked up): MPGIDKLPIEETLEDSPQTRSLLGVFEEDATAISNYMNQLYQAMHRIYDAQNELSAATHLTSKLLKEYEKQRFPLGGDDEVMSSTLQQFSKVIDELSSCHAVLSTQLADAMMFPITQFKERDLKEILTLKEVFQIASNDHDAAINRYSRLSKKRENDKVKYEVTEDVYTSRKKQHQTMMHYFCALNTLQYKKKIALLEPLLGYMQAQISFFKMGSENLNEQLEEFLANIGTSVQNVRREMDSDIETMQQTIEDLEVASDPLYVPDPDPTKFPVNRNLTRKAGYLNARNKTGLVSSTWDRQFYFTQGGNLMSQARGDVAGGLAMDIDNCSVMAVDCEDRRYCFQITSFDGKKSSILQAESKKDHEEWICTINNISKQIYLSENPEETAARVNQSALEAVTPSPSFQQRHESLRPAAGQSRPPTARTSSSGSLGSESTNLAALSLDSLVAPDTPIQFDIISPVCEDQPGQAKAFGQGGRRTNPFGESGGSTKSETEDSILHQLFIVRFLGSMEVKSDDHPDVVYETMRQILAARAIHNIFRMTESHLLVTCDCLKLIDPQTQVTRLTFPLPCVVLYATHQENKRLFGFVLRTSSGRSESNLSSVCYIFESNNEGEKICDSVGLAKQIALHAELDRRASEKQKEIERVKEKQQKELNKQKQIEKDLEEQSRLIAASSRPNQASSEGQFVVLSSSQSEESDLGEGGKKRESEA
inactive: [1] -0.149 | [2] 0.058 | epoxomicin -0.044 | [3] 0.038 | [4] -0.021 | [5] 0.02 | rosiglitazone 0.044 | [9] -0.113 | [6] -0.065 | saracatinib 0.029 | sotrastaurin -0.004 | alvocidib -0.179 | Tubastatin A 0.002 | [7] 0.027 | defactinib 0.037 | rucaparib -0.095 | [10] -0.03 | encorafenib 0.03 | [8] -0.029
active: volasertib -0.317

BRD3 (UniProt Q15059)
inactive: [2] -0.088 | [3] -0.065 | [5] 0.073 | rosiglitazone 0.019 | [9] -0.143 | [6] 0.106 | saracatinib 0.093 | sotrastaurin -0.116 | alvocidib -0.076 | [7] 0.011 | defactinib -0.319 | rucaparib -0.083 | [10] 0.325 | encorafenib 0.086 | [8] -0.128
active: [1] 1.63 | volasertib 1.46 | [4] 0.681 | Tubastatin A -0.571

APOBEC3G (UniProt Q9HC16)
Chain of UniProt Q9HC16 (Q9HC16 whole entry, looked up): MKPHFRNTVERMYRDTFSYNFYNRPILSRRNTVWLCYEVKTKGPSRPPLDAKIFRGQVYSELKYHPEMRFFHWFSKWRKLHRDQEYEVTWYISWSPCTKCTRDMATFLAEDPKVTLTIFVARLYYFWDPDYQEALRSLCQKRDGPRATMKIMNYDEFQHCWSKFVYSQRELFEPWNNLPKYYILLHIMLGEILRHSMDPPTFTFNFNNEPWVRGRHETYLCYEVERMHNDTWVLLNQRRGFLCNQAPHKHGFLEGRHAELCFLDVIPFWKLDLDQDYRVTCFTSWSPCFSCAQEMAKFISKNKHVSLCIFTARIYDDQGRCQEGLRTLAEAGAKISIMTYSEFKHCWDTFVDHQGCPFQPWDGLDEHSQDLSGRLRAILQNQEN
inactive: [1] 0.267 | volasertib -0.008 | [2] 0.051 | epoxomicin -0.146 | [3] 0.006 | [5] -0.148 | rosiglitazone -0.115 | [9] 0.025 | saracatinib 0.046 | sotrastaurin 0.023 | Tubastatin A -0.045 | [7] -0.093 | defactinib -0.097 | rucaparib 0.152 | [10] -0.121 | encorafenib -0.263 | [8] 0.038

ADD3 (UniProt Q9UEY8)
inactive: [1] 0.098 | volasertib 0.056 | [2] -0.024 | epoxomicin 0.014 | [3] 0.01 | [4] 0.054 | [5] -0.03 | rosiglitazone -0.006 | [9] -0.056 | [6] -0.023 | saracatinib 0.032 | sotrastaurin -0.087 | alvocidib -0.068 | Tubastatin A -0.02 | [7] -0.005 | defactinib -0.018 | rucaparib -0.013 | [10] -0.039 | encorafenib -0.003 | [8] 0.045

ASH2L (UniProt Q9UBL3)
active: volasertib -0.327
inactive: [1] -0.117 | [2] 0.079 | epoxomicin 0.041 | [3] -0.017 | [4] -0.012 | [5] -0.003 | rosiglitazone -0.004 | [9] 0.001 | [6] -0.012 | saracatinib 0.023 | sotrastaurin -0.025 | alvocidib -0.035 | Tubastatin A 0.052 | [7] 0.023 | defactinib -0.12 | rucaparib 0.012 | [10] -0.036 | encorafenib 0.037 | [8] -0.009

ATF1 (UniProt P18846)
Chain of UniProt P18846 (P18846 whole entry, looked up): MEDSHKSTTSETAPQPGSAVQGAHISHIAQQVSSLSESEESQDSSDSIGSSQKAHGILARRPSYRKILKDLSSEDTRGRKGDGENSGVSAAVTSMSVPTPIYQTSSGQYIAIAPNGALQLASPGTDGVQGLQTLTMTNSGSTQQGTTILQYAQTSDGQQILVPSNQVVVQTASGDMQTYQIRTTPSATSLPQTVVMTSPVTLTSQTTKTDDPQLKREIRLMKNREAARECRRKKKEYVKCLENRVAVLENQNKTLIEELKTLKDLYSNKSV
inactive: [1] 0 | volasertib 0.109 | [2] -0.065 | epoxomicin 0.17 | [3] 0.005 | [4] 0.035 | [5] 0.002 | rosiglitazone -0.104 | [6] -0.002 | sotrastaurin -0.098 | alvocidib 0.081 | Tubastatin A -0.068 | [7] -0.052 | defactinib 0.045 | rucaparib -0.128 | encorafenib -0.07 | [8] 0.024

BCCIP isoform 2 (UniProt Q9P287)
Chain of UniProt Q9P287 (Q9P287 whole entry, looked up): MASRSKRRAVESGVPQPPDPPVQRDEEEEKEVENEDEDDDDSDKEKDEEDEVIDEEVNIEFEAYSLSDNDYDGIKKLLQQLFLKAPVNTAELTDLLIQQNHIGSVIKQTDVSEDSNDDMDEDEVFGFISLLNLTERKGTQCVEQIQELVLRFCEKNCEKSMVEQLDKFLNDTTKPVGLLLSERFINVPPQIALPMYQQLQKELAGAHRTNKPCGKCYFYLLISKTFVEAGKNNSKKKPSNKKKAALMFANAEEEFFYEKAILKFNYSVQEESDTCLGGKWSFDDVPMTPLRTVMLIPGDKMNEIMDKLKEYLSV
inactive: [1] -0.037 | volasertib -0.038 | [2] 0.044 | epoxomicin 0.019 | [3] 0.023 | [4] 0.022 | [5] 0.026 | rosiglitazone 0.021 | [9] -0.042 | [6] -0.028 | saracatinib -0.004 | sotrastaurin -0.044 | alvocidib 0.031 | Tubastatin A -0.036 | [7] 0.013 | defactinib -0.019 | rucaparib 0.087 | [10] -0.005 | encorafenib 0.037 | [8] -0.024

ACSL5 isoform 3 (UniProt Q9ULC5)
active: [6] -0.361
inactive: [1] -0.013 | volasertib -0.088 | [2] 0.029 | epoxomicin 0.005 | [3] 0.03 | [4] -0.068 | [5] -0.084 | rosiglitazone -0.009 | [9] -0.216 | saracatinib 0.058 | sotrastaurin 0.078 | alvocidib -0.082 | Tubastatin A -0.057 | [7] 0.071 | defactinib -0.063 | rucaparib 0.005 | [10] -0.132 | encorafenib -0.072 | [8] 0

ATP6V1H (UniProt Q9UI12)
Chain of UniProt Q9UI12 (Q9UI12 whole entry, looked up): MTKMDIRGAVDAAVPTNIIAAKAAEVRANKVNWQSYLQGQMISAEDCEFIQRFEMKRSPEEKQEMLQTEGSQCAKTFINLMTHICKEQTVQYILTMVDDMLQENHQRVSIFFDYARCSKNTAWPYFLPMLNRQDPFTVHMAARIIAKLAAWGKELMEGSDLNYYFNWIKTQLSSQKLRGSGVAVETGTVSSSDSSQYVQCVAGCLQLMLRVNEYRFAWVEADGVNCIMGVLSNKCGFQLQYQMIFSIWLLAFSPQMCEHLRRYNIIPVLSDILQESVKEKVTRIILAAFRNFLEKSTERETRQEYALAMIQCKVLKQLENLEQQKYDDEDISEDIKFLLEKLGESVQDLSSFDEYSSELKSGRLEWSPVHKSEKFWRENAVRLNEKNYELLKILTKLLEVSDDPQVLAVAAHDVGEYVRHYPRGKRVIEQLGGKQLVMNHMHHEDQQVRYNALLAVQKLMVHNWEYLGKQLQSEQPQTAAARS
active: [4] -0.244
inactive: [1] -0.085 | volasertib -0.093 | [2] 0.069 | epoxomicin 0.098 | [3] 0.041 | [5] 0.012 | rosiglitazone 0.048 | [9] -0.026 | [6] -0.069 | saracatinib -0.047 | sotrastaurin -0.015 | alvocidib -0.065 | Tubastatin A 0.046 | [7] -0.016 | defactinib -0.042 | rucaparib 0.016 | [10] 0.054 | encorafenib 0.016 | [8] -0.043

ABITRAM (UniProt Q9NX38)
Chain of UniProt Q9NX38 (Q9NX38 whole entry, looked up): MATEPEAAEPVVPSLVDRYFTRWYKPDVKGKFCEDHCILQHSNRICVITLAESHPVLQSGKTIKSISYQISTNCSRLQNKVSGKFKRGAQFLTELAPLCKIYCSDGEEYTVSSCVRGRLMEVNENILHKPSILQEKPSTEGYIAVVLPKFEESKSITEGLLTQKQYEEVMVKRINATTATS
inactive: [1] 0.033 | volasertib -0.11 | [2] 0.088 | epoxomicin 0.055 | [4] 0.137 | [5] 0.051 | rosiglitazone 0.139 | [9] -0.034 | [6] -0.093 | saracatinib 0.035 | sotrastaurin -0.188 | alvocidib -0.107 | Tubastatin A -0.007 | defactinib -0.164 | rucaparib -0.041 | [10] -0.243 | encorafenib 0.025 | [8] -0.049

AMD1 (UniProt P17707)
Chain of UniProt P17707 (P17707 whole entry, looked up): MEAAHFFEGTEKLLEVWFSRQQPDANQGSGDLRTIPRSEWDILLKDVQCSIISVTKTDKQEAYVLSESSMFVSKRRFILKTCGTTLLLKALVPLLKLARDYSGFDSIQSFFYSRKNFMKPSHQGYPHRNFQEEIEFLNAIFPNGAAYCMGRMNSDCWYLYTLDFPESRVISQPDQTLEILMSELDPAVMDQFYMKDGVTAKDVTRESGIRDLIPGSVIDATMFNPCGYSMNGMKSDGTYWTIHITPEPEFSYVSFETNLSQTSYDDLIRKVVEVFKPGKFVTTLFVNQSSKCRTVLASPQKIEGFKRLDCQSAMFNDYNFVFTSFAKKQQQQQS
inactive: [1] 0.061 | volasertib -0.098 | [2] 0.099 | epoxomicin 0.057 | [3] -0.073 | [4] -0.033 | [5] -0.101 | rosiglitazone 0.089 | [6] -0.091 | sotrastaurin -0.017 | Tubastatin A 0.014 | [7] 0.02 | defactinib 0.082 | rucaparib -0.08 | encorafenib 0.023 | [8] 0.042

APH1A (UniProt Q96BI3)
Chain of UniProt Q96BI3 (Q96BI3 whole entry, looked up): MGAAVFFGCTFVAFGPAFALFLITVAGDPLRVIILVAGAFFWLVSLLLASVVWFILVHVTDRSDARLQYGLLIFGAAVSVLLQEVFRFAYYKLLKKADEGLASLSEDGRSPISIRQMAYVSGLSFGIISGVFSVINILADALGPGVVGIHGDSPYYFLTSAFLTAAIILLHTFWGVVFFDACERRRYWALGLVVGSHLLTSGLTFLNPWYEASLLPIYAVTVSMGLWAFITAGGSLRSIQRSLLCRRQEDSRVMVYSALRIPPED
inactive: [1] -0.023 | volasertib 0.031 | [2] 0.004 | [3] -0.019 | [4] 0.026 | [5] 0.19 | rosiglitazone -0.183 | [9] 0.034 | [6] 0.03 | saracatinib 0.025 | sotrastaurin 0.131 | alvocidib 0.073 | Tubastatin A 0.097 | [7] -0.047 | defactinib -0.089 | rucaparib 0.002 | [10] -0.01 | encorafenib 0 | [8] -0.111
